ChEMBL document CHEMBL3988442, “University of Dundee, Small-Polar-MMV Screening Library” (2021)
Among all 69,000 compounds or so, about 420 (0.61%) showed an effect of 50% or more. This is one part of a sample in which strong results are shown more often than they occur.

Each compound was assayed against T1, Histidine--tRNA ligase (Leishmania infantum) (UniProt A4I591) (assay: Leishmania infantum Histidine tRNA synthetase (LdHisRS)). Details: 30 µM.
T1 sequence (whole entry): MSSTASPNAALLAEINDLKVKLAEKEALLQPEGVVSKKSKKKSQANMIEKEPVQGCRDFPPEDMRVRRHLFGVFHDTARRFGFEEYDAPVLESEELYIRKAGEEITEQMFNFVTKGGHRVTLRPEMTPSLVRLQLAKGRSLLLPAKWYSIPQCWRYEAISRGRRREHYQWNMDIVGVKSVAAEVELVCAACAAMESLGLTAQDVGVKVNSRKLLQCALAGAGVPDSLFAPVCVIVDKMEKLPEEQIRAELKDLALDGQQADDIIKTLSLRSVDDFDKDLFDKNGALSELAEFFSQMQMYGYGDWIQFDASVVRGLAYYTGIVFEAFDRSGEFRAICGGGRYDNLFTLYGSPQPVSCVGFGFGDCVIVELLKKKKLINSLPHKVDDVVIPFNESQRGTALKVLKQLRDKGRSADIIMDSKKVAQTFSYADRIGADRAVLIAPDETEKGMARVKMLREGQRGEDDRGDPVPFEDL
Format: functional
Parameters: scale not given: in the data most compounds retested in dose-response had high values

Compound | Percent Effect [%]
O=C(c1ccncc1)N1C[C@@H]2CC[C@H](C1)N(C(=O)N1CCOCC1)C2 | 12.6
Cc1noc(C)c1C(=O)N1C[C@@H]2CCCO[C@@H]2[C@H](N(C)C)C1 | 7.96
Cc1cccc(CN2C[C@H]3OC(=O)N(CCCN4CCOCC4)[C@H]3C2)n1 | 22.3
COc1cccn(CC(=O)N(C)CCCOc2c(C)cccc2C)c1=O | 110
CCOc1c(CNCCCn2ccnc2)cc(Cl)cc1OC | 10
CCOc1cc(N2CCN(C(=O)c3ccc(OC)cc3)CC2)nc(C)n1 | 5.98
CC(C(=O)NCc1ccc(N2CCNC(=O)C2)cc1)n1cncn1 (stereo not given) | 52
COCCN(C(=O)c1cnccn1)c1nc2c(s1)CCc1c-2cnn1C | 51
CNc1nc2c(s1)C(c1c(F)cccc1Cl)CC(=O)N2 (stereo not given) | 120
c1ncc2c(n1)CN(Cc1nc(-c3ccoc3)no1)CC2 | 34.9
Cc1noc(C(C)Nc2ccc(N3CCOCC3)cc2C)n1 (stereo not given) | 63
CN(C)c1ncc(-c2c(-c3ccccc3)ncn2C(CO)C(=O)O)cn1 (stereo not given) | 72.8
Cc1cnccc1NCCNC1CCSCC1 | 17.1
Cc1nc(C(=O)N2C[C@@H]3CN(S(C)(=O)=O)CCO[C@@H]3C2)cs1 | 8.77
COc1ccccc1N1CCC(CNCc2cccc(O)c2)C1 (stereo not given) | 21.4
COc1cccc(C(=O)N2C[C@@H](c3ccccc3)[C@@H]3NCCCC[C@@H]32)c1 | 10.3
Cc1ccc(NC2CCN(C(=O)c3c(C)noc3C)CC2)nn1 | 28
CC1Cc2cc(-c3cncn3CC(=O)NC(C)(C)C)ccc2N1C (stereo not given) | 31
O=C(NCCNc1ncccn1)c1ccc(Br)cc1 | 18.4
CC(=O)Nc1ccc(CN(C)Cc2snnc2C)cc1 | 16.3
O=C1CC[C@@H]2[C@@H](CCN2C(=O)c2ccsc2)N1Cc1ccncc1 | 14.7
CC(C)(CN)NS(=O)(=O)c1cccc(F)c1F | 11.8
CN(C)S(=O)(=O)N1CC[C@]2(O)CCN(CCCc3cccnc3)C[C@@H]2C1 | 18.4
CCCN(C(=O)c1cnc(C)cn1)c1nc2c(s1)CCc1c-2cnn1C | 99
CS(=O)(=O)N1C[C@@H]2COC[C@@H](CC(=O)N3CCCO3)[C@@H]2C1 | 7.89
CNc1nc(C)c(-c2nc(-c3c(C)ncc4c3CCNC4)no2)s1 | 7.79
NC(=O)C1=NC2=NS(=O)(=O)c3ccccc3N2N1Cc1ccc(Cl)cc1 | 58.1
Cc1cc(N2CCC(CC(N)=O)CC2)nc(-c2ccncc2)n1 | 15.6

Compound | Percent Effect [%]
CCO[C@@H]1CC[C@H]2[C@H]1OCCN2S(=O)(=O)C1CC1 | 4.17
CCCN1C[C@H]2CC[C@@H]1CN(Cc1ccc(-n3cccn3)cc1)C2 | 50.8
Cc1c(CN2CCCCC2)c(O)n(CCCO)c(=O)c1C#N | 45.4
Cc1nc(-c2cc(F)c3c(c2)CC(CN)O3)c[nH]1 (stereo not given) | 26.2
Cc1cc(C(=O)N2CC[C@@H]3CN(C)S(=O)(=O)[C@@H]3CC2)no1 | 9.62
CCc1cc(N2CCC(F)(F)CC2)n2nc(C)c(C)c2n1 | 61.7
CC(C)(C)NC[C@@H]1CCC[C@@H]2CN(Cc3csnn3)C[C@@H]21 | 17.1
CNc1cc(C)nc(-c2cc(NC3CCNCC3)nc3[nH]ccc23)n1 | 32.6
COc1ccsc1C(=O)Nc1cc(Br)c(=O)n(C)c1 | 109
CN(C)CCN1C(=O)CC[C@@H]2[C@H]1CCN2C(=O)c1ccc(C#N)cc1 | 17.1
C[C@@H]1C(=O)NC[C@H]2CN(Cc3ccc4c(c3)OCO4)C[C@H]21 | 15.6
CS(=O)(=O)NC[C@]12COC[C@H]1CN(C(=O)c1cnccn1)C2 | -2.65
COc1ccc(Oc2cc(CN)ccn2)cc1 | 32.5
O=C(c1cc(=O)n(-c2ccccc2)[nH]1)N1CCCC(c2ccn[nH]2)C1 (stereo not given) | 59
COc1ccc(CC(=O)N(C)c2cccnc2N(C)C)c(Cl)c1 | 57.1
COC(=O)CC(C1=Cc2ccccc2OC1)c1oc(C)cc(=O)c1O (stereo not given) | 23.1
CCCn1cc(Cl)c(C(=O)N2C[C@H]3C[C@H](OC)C[C@H]3C2)n1 | 8.63
COc1ccc(CN2C[C@H]3CN(Cc4ccncc4)C(=O)[C@H]3C2)cc1 | 21.4
Cc1cnc(C(=O)N2C[C@H]3CN(Cc4cccs4)C[C@H]3C2)cn1 | -3.19
Cn1cnc(S(=O)(=O)N2CCO[C@H]3[C@@H](OCC4CC4)CC[C@@H]32)c1 | -5.26
CC(C)CN1C[C@@H]2OCC(=O)N(Cc3nccn3C)[C@@H]2C1 | 23
Cn1cccc(NC(=O)COc2ccc(Cl)cc2)c1=O | 34.5
Cc1nc(C)n(CC2CCCN2Cc2nc(N)c3ccccc3n2)n1 (stereo not given) | 36.5
Cc1nccn1-c1ccc(NS(=O)(=O)c2cnn(C)c2)cn1 | 31.3
O=C(O)c1c[nH]c2cc(NS(=O)(=O)c3cccc(F)c3F)ccc12 | 36.5
CN1CCCC(Cc2ccnc3ccncc23)CC1 (stereo not given) | 0
Cc1ccc(CN2CCN(C(=O)C3CCC3)[C@@H]3CS(=O)(=O)C[C@@H]32)cc1C | 20.6
